Among all 2,400 compounds or so, about 1,400 (58%) were called active. The set was probably picked from earlier hits. The list shows a part of the results. Unmarked numbers belong to inactive results.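 Rule for the calls: active = inhibition of 30% or more at any tested dose; inconclusive = primary hits over the limit that were never retested; inactive = the rest.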
Test: coupled detection enzyme interference, dose response, artefact control for MgcRacGAP inhibitor project, biochemical, coupled enzyme counter-screen (AID 624351);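 note: signal is the ADP detection kit reading of free GDP without any GAP enzyme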;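 for inhibition: 0% = median positive control wells and 100% = median negative control wells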
Conditions: ADP Hunter coupled enzyme counter-screen, fluorescence, no MgcRacGAP; series mostly up to 80 µM

SMILES | IC50 | inhibition
CN(C)c1ncc(C2=C(Cl)C(=O)C(N3CCCC3)=C(Cl)C2=O)s1 | – | -12.5% [at 10 µM]
CC(=O)N1CCN(c2ccc(NCc3ccccc3)cc2)CC1 | 8.44 µM (active) | –
CCOc1ccc(Nc2n[nH]c(=S)s2)cc1 | 42.5 µM (active) | –
C=CCc1c(C)nc(-c2ccccc2)nc1Nc1ccc(O)cc1 | 41.3 µM (active) | –
CN(C)c1ccc(N=C/C=C2/N(C)c3ccccc3C2(C)C)cc1 | 20.6 µM (active) | –
CC1NC(C)c2c(ccc3ccccc23)O1 (stereo not given) | inactive | –
COc1cc(/C=N/NC(=O)C2(O)c3ccccc3-c3ccccc32)ccc1O | 45.5 µM (active) | –
CCOC(=O)c1[nH]c2ccccc2c1NC(=S)Nc1cccc(C)c1C | 46 µM (active) | –
O=C(N/N=C/c1ccc(O)cc1)NC12CC3CC(CC(C3)C1)C2 | 53 µM (active) | –
c1cc2c(cc1CN1CCN(C3CCCCCC3)CC1)OCO2 | inactive | –
CN=C1S/C(=C\c2ccc(O)c(Br)c2)C(=O)N1C | 45.8 µM (active) | –
COc1ccc(Oc2cn[nH]c2-c2ccc(O)cc2O)cc1 | 29.9 µM (active) | –
Cc1ccc(Nc2n[nH]c(=S)s2)cc1 | 50.6 µM (active) | –
Oc1ccc(NC(=S)N=Nc2c(O)[nH]c3ccccc23)cc1 | 27.5 µM (active) | –
CCN=c1scc(C)n1/N=C/c1cc(Br)c(O)c(OC)c1 | 28.7 µM (active) | –
CCS(=O)(=O)C1=NN2C(=N)/C(=C\c3ccc(SCc4ccco4)o3)C(=O)N=C2S1 | inactive | –
C/C(=N\Nc1nc2ccccc2[nH]1)c1ccc(C)o1 | 82.2 µM (active) | –
N=C1/C(=C\c2ccc(Br)o2)C(=O)N=C2SC(CC(=O)N3CCOCC3)=NN12 | inactive | –
N#C/C(=C\c1ccc(N2CCOCC2)o1)c1nc2ccccc2[nH]1 | 13.5 µM (active) | –
COc1cc(CN2CCN(Cc3ccc(C(F)(F)F)cc3)CC2)cc(OC)c1OC | inactive | –
COc1cc(-c2nc3cnccn3c2Nc2ccc(C)cc2)ccc1O | 45.3 µM (active) | –
COc1ccc(N2CCC(CNC(=S)Nc3cccc(C)c3)C2)cc1 (stereo not given) | 72.2 µM (active) | –
COc1cccc(CN2CCN(Cc3cc(OC)c(OC)cc3[N+](=O)[O-])CC2)c1 | inactive | –
Cc1ccc(/C=C2/C(=O)ON=C2c2ccccc2)o1 | inactive | –
O=C(Nc1ccc(Nc2ccccc2)cc1)C1CC1 | 55.9 µM (active) | –
O=C(CSc1nnnn1-c1ccc(F)cc1)c1ccc(O)c(O)c1 | 77.2 µM (active) | –
CN(C)c1ccc(N=Cc2nc(-c3ccccc3)oc2OC(=O)c2ccccc2)cc1 | inactive | –

SMILES | IC50 | inhibition
CN1C(=O)NC(c2ccc(O)cc2)C2=C1CN(c1ccc(O)cc1)C2=O (stereo not given) | 44.7 µM (active) | –
O=C(CNC(=O)c1ccco1)N/N=C/c1ccc(O)cc1O | 78.5 µM (active) | –
CN(C)c1ccc2cc(S(=O)(=O)O)cc(O)c2c1 | 75 µM (active) | –
O=[N+]([O-])c1cccc(CN2CCN(Cc3ccco3)CC2)c1 | inactive | –
COC(=O)C1=C(C)N(Cc2ccco2)C(=O)C1 | inactive | –
O=c1c(-c2cccc(Cl)c2)c[nH]n1-c1ccccc1 | 52.1 µM (active) | –
Cc1ccc(COC(=O)Cc2coc3cc(O)ccc23)cc1 | 28.9 µM (active) | –
Cc1ccc(CN2CCN(Cc3ccco3)CC2)cc1 | inactive | –
CN(C)c1ccc(N=c2sc3ccccc3n2C)cc1 | 26.7 µM (active) | –
Clc1ccccc1-c1nc(/C=N/N2CCOCC2)c2ccccn12 | 44 µM (active) | –
CCCS(=O)(=O)N1CCN(C2Cc3ccccc3C2)CC1 | inactive | –
O=c1c(O)c(-c2ccc(O)c(O)c2)oc2cc(O)ccc12 | 52.8 µM (active) | –
CCn1c(/C=C/c2ccc(O)cc2)nc2ccccc2c1=O | 44.8 µM (active) | –
O=C(Nc1ccc(Oc2nnc(-c3ccccc3)c3ccccc23)cc1)c1ccccc1 | inactive | –
O=C(CNC1CCCCCC1)Nc1ccccc1N1CCOCC1 | inactive | –
CN1CCCCCC1=Nc1ccccc1C#N | inactive | –
COc1cc(/C=N/NC(=O)CCN2CCN(C(c3ccccc3)c3ccccc3)CC2)ccc1O | 53.4 µM (active) | –
O=C(Nc1cc(Br)c(O)c(Br)c1)c1cccc(NC(=O)c2ccco2)c1 | 81.3 µM (active) | –
CC(C1SC(=S)NC1=O)C1SC(=S)NC1=O (stereo not given) | inactive | –
Cc1ccc(-n2sc3ccccc3c2=O)cc1 | inactive | –
COc1cc2c(cc1NC(=S)Nc1ccccc1C)oc1ccccc12 | 41.1 µM (active) | –
O=C(O)c1cc(O)c2c(c1)[C@@H]([C@H]1c3cc(C(=O)O)cc(O)c3C(=O)c3c(O[C@@H]4O[C@H](CO)[C@@H](O)[C@H](O)[C@H]4O)cccc31)c1cccc(OC3O[C@H](CO)[C@@H](O)[C@H](O)[C@H]3O)c1C2=O (stereo not given in full) | inactive | –
CCOc1ccc(CNC2CCCc3ccccc32)cc1 (stereo not given) | inactive | –
CC1(C)CC(=O)C=C(Nc2ccc(O)cc2)C1 | 25.9 µM (active) | –
COc1cc(N)c2ncccc2c1OC | 63.8 µM (active) | –
COc1ccc(NCc2cc3ccccc3[nH]c2=O)cc1 | 77.4 µM (active) | –
Cn1cccc1/C=N/N1CCN(c2ccccn2)CC1 | 31.9 µM (active) | –

SMILES | IC50 | inhibition
CCc1ccc(O)c(N=Cc2ccccc2O)c1 | 37.4 µM (active) | –
COc1ccc(CN2CCN(Cc3ccc(Br)cc3)CC2)c(OC)c1OC | inactive | –
Cc1ccc(/C=N/Nc2ccc(C(=O)O)cc2)s1 | 79.7 µM (active) | –
C#CCOCCOCCOCCNc1nc(N2CCN(C(=O)C([C@@H](C)O)n3cc([C@@H](N)CCCCN)nn3)CC2)nc(N2CCN(C(=O)[C@H](CCCN=C(N)N)n3cc(C(N)[C@@H](C)CC)nn3)CC2)n1 (stereo not given in full) | inactive | –
COc1cc(/C=C/C(=O)OCC(=O)NNC(=O)c2cc(Cl)ccc2OC)ccc1O | 55.8 µM (active) | –
O=[N+]([O-])c1ccc(N2CCN(c3ccc(O)cc3)CC2)c(Cl)c1 | 40.4 µM (active) | –
CN(C)c1ccc(NC(=O)CCN2C(=O)c3cccc([N+](=O)[O-])c3C2=O)cc1 | 72.7 µM (active) | –
C/C(=N\Nc1nc2ccccc2[nH]1)c1ccc(Cl)s1 | 37.8 µM (active) | –
COc1cc(/C=N/NC(=O)c2cc(-c3ccccc3OC(C)C)nc3ccccc23)ccc1O | inactive | –
Nc1ccc(OCCc2ccccc2)cc1 | 37.5 µM (active) | –
CCn1c2ccccc2c2cc(N)ccc21 | inactive | –
Nc1nn2c(-c3ccccc3)cc(=O)[nH]c2c1N=Nc1ccc(O)cc1 | 70.9 µM (active) | –
Cc1ccc(O)c(C=Nc2ccc3[nH]ncc3c2)c1 | 34.5 µM (active) | –
O=C1CSC(=Nc2ccc(O)cc2)N1 | 42 µM (active) | –
O=C(CNCc1ccco1)Nc1ccc(Oc2ccccc2)cc1 | inactive | –
CC1(C)O[C@@H]2[C@H](O1)[C@@H](COS(=O)(=O)O)O[C@H]2n1c(=S)[nH]c2c(=O)[nH]c(N)nc21 | 55.7 µM (active) | –
Cc1ccccc1N1C(S)=C(C#N)C(=O)NC1c1cccs1 (stereo not given) | inactive | –
Cc1ccc(-c2cnc(NCc3cc4c(cc3[N+](=O)[O-])OCO4)n2C)cc1C | inactive | –
C=CCc1cc(Cl)ccc1OCCN(C)C | inactive | –
COc1ccccc1Nc1ccc2c(O)cc(S(=O)(=O)O)cc2c1 | inactive | –
COc1cc(/C=N/NC(=O)c2cccc(NC(=O)c3ccccc3C)c2)ccc1O | 34.4 µM (active) | –
CC(C)N(CCNCC(O)COc1ccc(C(C)(C)c2ccccc2)cc1)C(C)C (stereo not given) | inactive | –
COc1cc(/C=N/NC(=O)C(C)Nc2n[nH]c(=O)[nH]c2=O)ccc1O (stereo not given) | 69.5 µM (active) | –
Oc1ccc(N2CCN(C(c3cccs3)c3nnnn3CCc3ccccc3)CC2)cc1 (stereo not given) | 45.2 µM (active) | –
CCCCN(C)C(=O)C1CCN(Cc2cccc(OCc3ccccc3)c2)CC1 | inactive | –
O=C1/C(=C\c2ccc([N+](=O)[O-])cc2)CS(=O)(=O)C/C1=C/c1ccc([N+](=O)[O-])cc1 | inactive | –
COc1cc(/C=N/Nc2ccc(C(=O)O)cc2)ccc1O | 36.1 µM (active) | –

SMILES | IC50 | inhibition
O=C(N/N=C/c1sc2ccccc2c1O)c1cccc2ccccc12 | 60.6 µM (active) | –
Cc1cc(/C=N/Nc2ccc([N+](=O)[O-])cn2)c(C)n1-c1ccc(C(=O)O)cc1 | inactive | –
O=C1c2ccccc2C(=O)N1/N=C/c1ccc(O)c(O)c1 | 33.2 µM (active) | –
CCCCOc1ccc(NC(=O)CN2CCN(CC)CC2)cc1 | inactive | –
Cc1ccc(OCCCCNC(C)(C)C)c([N+](=O)[O-])c1 | inactive | –
COc1cc(C(=S)NCc2ccccc2)cc(Br)c1O | inactive | –
C=CCSC1=N/C(=C\C=C\c2ccco2)C(=O)S1 | inactive | –
Cc1cccc(C=Nc2ccc3c4c(cccc24)CC3)c1O | 32.6 µM (active) | –
O=C(CN1CCOCC1)Nc1ccc2c(c1)OCCO2 | inactive | –
C=CCn1c(N/N=C/c2ccc(O)cc2)nc2ccccc2c1=O | 66.7 µM (active) | –
COc1ccc(-c2cn[nH]c2-c2ccc(O)cc2O)cc1 | 47.9 µM (active) | –
CC(C)C1=Nc2cccc3cccc(c23)N1 | 26.5 µM (active) | –
COc1ccccc1/C=C(/C(=O)OCC(=O)Nc1ccc(N(C)C)cc1)c1ccccc1 | 66.3 µM (active) | –
COc1cccc(CN2CCC(C(=O)N3CCC(C)CC3)CC2)c1 | inactive | –
COC(=O)c1[nH]c2cc(OC)c(OC)cc2c1NC(=O)Oc1ccccc1 | 19.5 µM (active) | –
N#CCCN1CCN(CCC#N)c2ccccc21 | 20 µM (active) | –
COc1ccc(/C=N/N=C2/NC(=O)C(CC(=O)O)S2)cc1OCc1ccc(Cl)cc1Cl (stereo not given) | inactive | –
CC1CCN(S(=O)(=O)c2ccc3c(c2)C(Cl)(Cl)C(=O)N3)CC1 | inactive | –
COc1ccc(NC2CCCN(C(=O)COc3ccc(C(C)=O)cc3)C2)cc1 (stereo not given) | 74.9 µM (active) | –
O=C(c1ccccc1)c1coc2ccc(O)c(Cl)c12 | 77.5 µM (active) | –
COc1cccc(/C=C2\C(=O)C(=O)c3ccccc32)c1 | inactive | –
Cn1c(=O)c2c([nH]c(=S)n2CCCc2ccccc2)n(C)c1=O | 11.4 µM (active) | –
COc1cccc(OC)c1OCCNC(C)(C)C | inactive | –
COc1ccc(CN2CCN(Cc3ccc4ccccc4c3)CC2)cc1OC | inactive | –
